Source: PubChem (National Center for Advancing Translational Sciences (NCATS))
IL1B secr inh: inhibitors of inflammasome signaling (IL-1 beta secretion). THP-1 LPS/ATP IL-1B secretion, AlphaLISA, 16 h; active compounds read low. activity change, % at 57.5 µM. hit rate 4.7% among 360,000; in the data active = activity change below about -50%; inconclusive = mostly about -30% to -49%
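Secreted IL-1B measured by AlphaLISA bead assay after 16 h compound exposure of THP-1 cells; compounds (final up to 57.5 uM) added 1 h before LPS (250 ng/mL) and ATP (1.25 mM) stimulation; lower signal means less secretion.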
ATXN2 expr inh: inhibitors of ATXN2 expression. HEK-293 ATXN2-luciferase reporter, luminescence, 24 h. Potency, µM (series often up to 57 µM), actives largely listed as inhibitors. hit rate 0.72% among 360,000. AID 1745845; also: nearly all actives have a fitted effect of over 55% in size
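ATXN2-luciferase reporter cells (luciferase flanked by upstream and downstream ATXN2 gene portions) were treated 24 h at 37 °C with compounds at up to 57 uM. SteadyGlo luminescence gave expression; GF-AFC fluorescence gave viability.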
USP2a block: inhibitors of human ubiquitin-specific protease USP2a; USP2 core, Ub-CHOP2 coupled fluorogenic reporter, 485/531; hit rate 0.01% among 330,000; Potency, µM (series often up to 38.3 µM), hits mostly inhibitors
Target sequence (O75604 whole entry, looked up): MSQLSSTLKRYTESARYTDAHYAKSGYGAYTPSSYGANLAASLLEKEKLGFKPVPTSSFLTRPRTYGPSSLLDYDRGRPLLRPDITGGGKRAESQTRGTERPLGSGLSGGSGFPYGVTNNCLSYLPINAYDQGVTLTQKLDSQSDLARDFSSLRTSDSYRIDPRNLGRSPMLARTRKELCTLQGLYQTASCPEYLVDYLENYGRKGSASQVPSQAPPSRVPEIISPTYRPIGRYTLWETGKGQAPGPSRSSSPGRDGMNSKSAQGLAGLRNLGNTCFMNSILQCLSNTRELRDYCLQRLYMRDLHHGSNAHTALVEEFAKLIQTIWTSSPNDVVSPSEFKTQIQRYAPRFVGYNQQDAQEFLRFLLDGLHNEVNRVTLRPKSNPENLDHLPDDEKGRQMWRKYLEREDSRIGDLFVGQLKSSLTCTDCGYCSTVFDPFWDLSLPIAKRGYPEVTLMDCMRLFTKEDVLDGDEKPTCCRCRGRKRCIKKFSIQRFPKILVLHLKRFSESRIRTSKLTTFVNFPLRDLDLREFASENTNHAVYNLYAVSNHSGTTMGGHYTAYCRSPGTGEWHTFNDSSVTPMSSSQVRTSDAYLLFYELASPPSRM
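USP2 core (10nM final) preincubated 30min RT with compound in 20mM Tris-HCl pH 8.0, 2mM CaCl2, 2mM beta-mercaptoethanol, 0.05% CHAPS; 25nM Ub-CHOP2 plus 25nM reporter substrate added, fluorescence (Ex485/Em531) read after 60min.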
USP1-UAF1 inh: inhibitors of human USP1/UAF1 deubiquitinase; hit rate 0.23% among 390,000; AID 743255; Potency, µM (top dose mostly 57.1 µM), most hits filed as inhibitors; recombinant USP1/UAF1, Ub-Rhodamine cleavage fluorescence; O94782; also: nearly all actives have a fitted effect of over 60% in size
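USP1/UAF1 complex (1 nM) preincubated 15 min at room temperature with compound, then Ub-Rho substrate (150 nM final) added. Kinetic fluorescence at 480/540 nm over 6 reads at 60 s intervals; 50 mM HEPES pH 7.8, 0.5 mM EDTA, 0.1 mg/ml BSA, 1 mM TCEP, 0.01% Tween-20.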
S2 tox: viability counter-screen for ATXN expression inhibitors; Potency, µM (series often up to 56.7 µM), usual class: cytotoxic; S2 cells (HEK-293 line with an ATXN2-luciferase reporter) viability, CellTiter-Fluor protease fluorescence, 24 h; hit rate 0.49% among 400,000; also: nearly all actives have a fitted effect of over 40% in size
Hits are given with their value; i = inactive; ? = inconclusive; nt = not tested or not shown. A selection: hits, their analogues and other compounds. The true share with any hit is near 4.8%. Unless noted, calls follow the shape of the dose curve; as a rule, active = well fitted curve in the direction sought with a large enough effect; inconclusive = small, poorly fitted or top-dose-only effect, or another doubt; inactive = no such curve, though single readings can be large; an effect the other way counts as inactive or inconclusive.

SMILES	IL1B secr inh	ATXN2 expr inh	USP2a block	USP1-UAF1 inh	S2 tox
COCCC1CCCCN1Cc1nc(N2CCCCC2)c2cc(OC)c(OC)cc2n1 (centres undefined)	nt	nt	nt	nt	i
Nc1nnc(N)c2ccccc12	i	i	i	i	i
COc1ccc(OC)c(C(=O)N2CCOc3ccc(C(C)(O)CN(C)C)cc3C2)c1 (centres undefined)	nt	nt	nt	nt	i
CCOC(=O)C1(CCOc2ccccc2)CCN(Cc2cnc(C)[nH]2)CC1	-94	i	i	i	i
Nc1nc(=O)n(C2CC(O)C(CO)O2)cc1F (centres undefined)	i	?	nt	i	?
COc1ccc(/C=C2/C(=O)OCc3cc(OC)c(OC)cc32)cc1	-51	?	i	i	?
C=CCC[C@H](Cc1ccc(F)cc1)C(=O)O[C@H](CNC(=O)[C@@H](CC=C)CC(=O)N(CCO)Cc1ccccc1)c1ccccc1	-58.1	?	i	?	22.4µM
FC(F)(F)c1cccc(Nc2cc(-c3ccccc3)nc3ncnn23)c1	i	nt	i	i	i
Cc1ccc(S(=O)(=O)N2C[C@H]3N(C(=O)OC(C)C)N(C(=O)OC(C)C)C[C@H](OC(=O)Nc4c(C)noc4C)[C@@]3(O)C2)cc1	-50.7	i	nt	i	i
N#CC(C#N)=c1ccc2c(c1)NC1(CCCCC1)N=2	-104	?	i	i	nt
CC(C)(O)C#Cc1ccc(C(=O)NC2CCCCC2)s1	i	i	i	i	i
Cc1ccc(NC(=O)CCNS(=O)(=O)c2ccc3[nH]c(=O)oc3c2)cc1C	i	nt	i	i	i
COc1cccc2sc3ccc(C#CC4(N)CCCCC4)cc3c(=O)c12	-61.1	i	i	?	?
CCOC(=O)c1c(NC(=O)CN2CCCCC2)sc(CN(C)C)c1-c1ccccc1	-60	i	i	i	?
CCOC(=O)C1=C(CN2CCN(c3ccc(Cl)cc3)CC2)NC(=O)NC1c1ccc(F)cc1 (centres undefined)	nt	i	nt	i	i
CCN1CCCC1CNC(=O)c1cnn(-c2nccc(-c3ccc(C)o3)n2)c1C1CC1 (centres undefined)	nt	nt	nt	nt	i
Cc1c(C(=O)N(C)Cc2ccc(F)cc2)sc(=O)n1Cc1ccc(Cl)c(Cl)c1	i	i	nt	nt	i
NS(=O)(=O)c1ccc(CCNCc2cc(Cl)ccc2OCc2ccccc2)cc1	-100	i	i	i	i
Cc1ccc(OCc2nnc(SCC(=O)c3ccccc3)n2-c2ccccc2)cc1	-56	i	i	i	i
CC(C)(C)c1ccc(-c2cn(-c3ccc(Br)cc3)c3[n+]2CCCS3)cc1	-99	i	i	i	i
COc1ccc(Cl)cc1NC(=O)C(C)N1CCN(C/C=C/c2ccccc2)CC1 (centres undefined)	-58.9	?	i	i	?
O=C(Nc1ccc2[nH]c(=O)[nH]c2c1)c1ccc([N+](=O)[O-])o1	?	i	i	?	?
COCCNC(=O)C1(C)CCN(C(=O)Cc2ccc(OC)c(OC)c2)C1 (centres undefined)	i	i	nt	nt	i
Cc1cccc(Nc2nc(N3CCCCC3)nc(N3CCCCC3)n2)c1	i	i	i	?	i
CC(C)(C)c1ccc(-c2cc(-c3ccccc3O)[nH]n2)cc1	-99	i	i	i	?
SMILES	IL1B secr inh	ATXN2 expr inh	USP2a block	USP1-UAF1 inh	S2 tox
CC(=O)Nc1ccc(S(=O)(=O)N2CCC(C(=O)c3ccc(Cl)cc3)CC2)cc1	-51	i	i	i	i
C[C@@H]1CN([C@@H](C)CO)C(=O)c2cc(NS(C)(=O)=O)ccc2O[C@@H](C)CCCCO[C@H]1CN(C)Cc1ccc2c(c1)OCO2	i	i	nt	?	i
Cc1nc(-c2ccccc2)sc1-c1ccc(SCC(=O)Nc2ccc(F)cc2F)nn1	nt	nt	nt	i	nt
O=c1nc(/C=C/c2cc([N+](=O)[O-])ccc2Cl)cc(C(F)(F)F)[nH]1	-94.5	?	i	?	?
CCOc1ccc(-c2cc(CCCC(=O)Nc3cccc(OC)c3)no2)cc1	i	8.9µM	i	i	i
CCOC(=O)C1(CCOc2ccccc2)CCN(Cc2ccc(OC)c(COC)c2)CC1	-52	i	i	i	i
Oc1ccc(-c2nc3ccc4ccccc4c3c3c2CCC3)cc1O	-54	i	i	i	i
Cc1ccc(NC(=O)c2ccc([N+](=O)[O-])o2)cc1C	-94	i	i	i	?
CCOc1ccc(CNC(=O)c2ccc(Sc3ccc(C)cc3)c(N)c2)cc1OC	nt	nt	nt	i	nt
CCOCCc1nn2c(=O)cc(COC(=O)c3ccccc3Br)nc2s1	nt	i	nt	i	i
C=C1C(=O)O[C@H]2[C@H]1[C@H](OC(=O)/C(C)=C\C)C[C@]1(CO1)[C@@H]1[C@H](OC(C)=O)C=C(C)[C@]21O	-104	i	nt	i	?
O=S(=O)(c1ccc(Br)c2nsnc12)N1CCOCC1	-54	i	i	i	i
CC1(Cc2ccc(C(F)(F)F)o2)C(=O)Nc2cc(-c3ccc(F)cc3F)ccc21 (centres undefined)	-64	?	nt	nt	?
Cc1coc2c(C)c3oc(=O)c(CCC(=O)N(C)CC(=O)O)c(C)c3cc12	i	nt	i	i	i
CC(NC(=O)COC(=O)c1ccc(CO)cc1)C1CC2CCC1C2 (centres undefined)	i	i	i	i	i
